The target in one assay is CRYGS. As to the kind of experiment: pooled miR-30 sensor sort-seq; sequence = guide strand. The settings on record: shRNA.
In turn, AAGATCTGAATCTTATACTGGC gave a sensor-assay potency score (higher = more potent) of 0.642.
TGAACAGCTCTGCAGGAGCTGA returned a sensor-assay potency score (higher = more potent) of -1.21.
Take TCGGTGGTTTCATACATCTGAC: the sensor-assay potency score (higher = more potent) was -1.43.
Turning to TCGCAATCACAGTCATAGCGAC, the sensor-assay potency score (higher = more potent) was -1.06.
In turn, TGGAGTTGCAGCGACTTAGGTA gave a sensor-assay potency score (higher = more potent) of -0.835.
Same read-out and setting: the same measure for TTTGTCTTCATAGAAAGTAATC: -1.62; for TGATGGAAGGGCAATCTTCGGT: -1.06; for TTAATGGAGTTGCAGCGACTTA: -1.8.
For TTCGGTGGTTTCATACATCTGA, the sensor-assay potency score (higher = more potent) came out at 0.37.
Still for that read-out and setting: the same measure for TTTCATACATCTGACCACTAAA: -1.27; for TTGAAAATTTTTGTCTTCATAG: -1.17; for TCGCATGTGAAATTGCTCCATG: -0.662.
AAAGATCTGAATCTTATACTGG registered a sensor-assay potency score (higher = more potent) of 0.0834.
Consider TAATGGAGTTGCAGCGACTTAG, for which the sensor-assay potency score (higher = more potent) is -1.4.
For the sequence TATACTGGCCTCCACTAGGCAG, the sensor-assay potency score (higher = more potent) is -0.983.
In turn, TTTCTCAAAGATCTGAATCTTA displayed a sensor-assay potency score (higher = more potent) of 0.174.

In a further assay the target is CSE1L. The assay is described as above. The settings on record: shRNA.
As to TTGACCTACAGGATCATGCTCT, the sensor-assay potency score (higher = more potent) is 0.379.
Turning to TATATTGGTCAACTGATTCAGG, the sensor-assay potency score (higher = more potent) is -0.381.
TTGTGTAATTCCATGCTTCTGT displayed a sensor-assay potency score (higher = more potent) of -0.12.
Same read-out and setting: with TTGAATTGCATTACTTACCAAC the figure was -0.851.
The sequence TAAGTATGAACAACAATACTTT registered a sensor-assay potency score (higher = more potent) of -0.402.
With TTAATCAAGAGAGGAATCGAGA, the sensor-assay potency score (higher = more potent) was -0.818.
For the sequence TACATTTCCAGATACCTTCTGA, the sensor-assay potency score (higher = more potent) was -0.0308.
Take TAACAGCTAATAGCTTCTGTGT: the sensor-assay potency score (higher = more potent) is -1.13.
In the case of TTAGCTTTGCAAGTTATTCTTA, the sensor-assay potency score (higher = more potent) is 0.362.
The same measure, in the same setting: the same measure for TCATCTTCAACAATTCTCCAGT: -0.0113; for TTGGGTTCTTACTAACAGCTAA: -0.417.
With TTGACTTAAATTCATGACGGTA, the sensor-assay potency score (higher = more potent) was -0.629.
Still for that read-out and setting: the same measure for TATTGCTTCAAACATGTAGTGA: -0.339; for TTCATCTTCAACAATTCTCCAG: -0.255; for TAAGATTTCAGTAAACACCAAA: -0.574.
In turn, TAGCAGAATCTCAACAAACGGT came in with a sensor-assay potency score (higher = more potent) of -0.43.
The same measure, in the same setting: the same measure for TTATGGATAAACATATTGCTTC: -0.779; for TTTTAAATAATGAATGTGCTGT: 0.306.
In turn, TAGAAGATAAAAACCTTGGTGG showed a sensor-assay potency score (higher = more potent) of 0.264.
On the same count and under the same terms, with TTCTGTGGAAAATCTTCTCTGC the figure was 0.43; with TAATATATTTGATACCGTCAGC, -0.712.
As to AAAACTTGCATAATCCTCGTAC, the sensor-assay potency score (higher = more potent) was found to be 0.387.

The values above are taken from the OligoGym collection.
Note: reference of the scale not given here.
